{"source": "the supplement of paper PMC7866885", "about": "“A novel bicyclic 2,4-diaminopyrimidine inhibitor of Streptococcus suis dihydrofolate reductase” (PeerJ, 2021)", "note": "± gives the standard deviation.", "data": [{"tested_on": "Streptococcus suis HE06", "experiment": "percent growth relative to DMSO control; higher = less growth inhibition", "settings": "10 µM; incubation time 18 h", "description": "(§1)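 CLSI broth microdilution: 5x10^4 CFU of Streptococcus suis (strain P1/7 or HE06) incubated with 10 µM Pathogen Box compound in cation-adjusted Mueller Hinton broth, 37 °C, 5% CO2, 18 h. Growth read as OD600 and expressed as percent of the DMSO-treated control (100%); mean ± SD of three independent experiments.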", "units": {"percent growth": "%"}, "values": [{"smiles": "COc1cc(NC(C)CCCN)c2ncccc2c1", "note": "(stereo unspecified)", "percent growth": "90.6 ± 4"}, {"smiles": "N#Cc1ccc(-c2cnc(N)c(-c3ccc(C(N)=O)cc3)n2)cc1", "percent growth": "114 ± 46"}, {"smiles": "CCc1nc2ccc(C(=O)NCc3ccc4c(c3)OCO4)cn2c1N(C)Cc1cccs1", "percent growth": "122 ± 67"}, {"smiles": "CC(C)(C)c1ccc(N[C@@H]2CCCC[C@H]2NC(=O)c2ccco2)cc1", "percent growth": "104 ± 7.9"}, {"smiles": "COc1cncc(-c2cncc(N3CCN(c4ccncc4)CC3)n2)c1", "percent growth": "87.2 ± 26"}, {"smiles": "CCCCCCCCCCCCCCCCOP(=O)([O-])OCC[N+](C)(C)C", "percent growth": "117 ± 7.1"}, {"smiles": "CCN(CC)CCCCCCNc1cc(OC)cc2c(C)ccnc12", "percent growth": "81.6 ± 14"}, {"smiles": "c1cc(C2=NCCN2)cc(-c2cc(-c3ccc(C4=NCCN4)cc3)no2)c1", "percent growth": "103 ± 19"}, {"smiles": "CC(C)(C)C1CCC(CC2=C(O)C(=O)c3ccccc3C2=O)CC1", "note": "(stereo unspecified)", "percent growth": "17.3 ± 28"}, {"smiles": "Cc1cc2nc(NC(=O)C(C)(C)C)nc(Cl)c2n1Cc1ccc(Cl)cc1", "percent growth": "115 ± 19"}, {"smiles": "O=C(Nc1nnc(S)s1)c1cc(Br)ccc1Cl", "percent growth": "107 ± 10"}, {"smiles": "COc1cc(Br)cc2cc(C(=O)Nc3cccc(C(F)(F)F)c3)c(=O)oc12", "percent growth": "116 ± 26"}, {"smiles": "COc1ccc(-c2cnc3ccc(NCc4ccc(S(N)(=O)=O)cc4)nn23)cn1", "percent growth": "85.1 ± 6.3"}, {"smiles": "Cn1c(=O)c2c(S(C)(=O)=O)snc2n(C)c1=O", "percent growth": "40.1 ± 32"}, {"smiles": "CS(=O)(=O)Cc1nc2ccccc2oc1=O", "percent growth": "67.6 ± 7.5"}, {"smiles": "c1ccc(-c2nc(NC3CCCCC3)cc(C3CC3)n2)nc1", "percent growth": "7.51 ± 12"}, {"smiles": "c1ccc(Oc2ccc(-c3cc(N4CCOCC4)[nH]n3)cc2)cc1", "percent growth": "81.2 ± 21"}, {"smiles": "CCC(=O)Nc1ccccc1C(=O)Nc1ccccn1", "percent growth": "93.7 ± 5.2"}, {"smiles": "COc1cccc(-n2nnnc2S(C)(=O)=O)c1", "percent growth": "88.1 ± 9.8"}, {"smiles": "O=C(CN1CCOCC1)Nc1ccc2ncnc(Nc3ccc(OCc4cccc(F)c4)c(Cl)c3)c2c1", "percent growth": "53.5 ± 39"}, {"smiles": "O=C(NCCN1CCCC1)c1cc(NCCCCN2CCC(F)(F)CC2)nc2ccc(Cl)cc12", "percent growth": "93 ± 6.6"}, {"smiles": "CCCS(=O)(=O)N1CCC(CO)(Cc2ccccc2C(F)(F)F)CC1", "percent growth": "99.2 ± 19"}, {"smiles": "CCNC(=O)C(C)Nc1nc(-c2cccnc2)nc2sc(C)c(C)c12", "note": "(stereo unspecified)", "percent growth": "101 ± 8.4"}, {"smiles": "Cc1ccc(C(=O)Nc2ccc(S(=O)(=O)O)c3cc(S(=O)(=O)O)cc(S(=O)(=O)O)c23)cc1NC(=O)c1cccc(NC(=O)Nc2cccc(C(=O)Nc3cc(C(=O)Nc4ccc(S(=O)(=O)O)c5cc(S(=O)(=O)O)cc(S(=O)(=O)O)c45)ccc3C)c2)c1", "percent growth": "78.7 ± 8.8"}, {"smiles": "FC(F)(F)c1cccc(-c2nc3c(NCc4ccncc4)nccc3[nH]2)c1", "percent growth": "90.4 ± 20"}, {"smiles": "Oc1c(I)cc(I)c2cccnc12", "percent growth": "0.688 ± 0.61"}, {"smiles": "OCCc1ccc(Nc2nccc(-c3nnc4ccccn34)n2)cc1", "percent growth": "92.9 ± 6.6"}, {"smiles": "COc1ccc(C2(C(=O)Nc3ccc(Br)cc3)CCCC2)cc1", "percent growth": "120 ± 25"}, {"smiles": "O=C(CCC1CCCCC1)Nc1cccc(-c2nnc(-c3ccco3)o2)c1", "percent growth": "93.8 ± 3.7"}, {"smiles": "CC(C)(C)CN1C(=O)C(c2ccccc2)(c2ccccc2)N=C1N", "percent growth": "46.1 ± 39"}, {"smiles": "N=C(N)Nc1ccc(-c2ccc(-c3ccc(N=C(N)N)c(Cl)c3)o2)cc1Cl", "percent growth": "27.7 ± 29"}, {"smiles": "CN(C)c1cc(NC(=O)Nc2ccccc2)c2ccccc2n1", "percent growth": "105 ± 8.6"}, {"smiles": "O=C(Nc1ccccc1)c1ccc(-c2cc3ccncc3cc2OC2CCNCC2)s1", "percent growth": "85.8 ± 20"}, {"smiles": "CC(C)NCC(=O)Nc1cccc(C(=O)Nc2cccc(C(F)(F)F)c2)c1", "percent growth": "104 ± 4.8"}, {"smiles": "O=C(c1ccc(F)cc1)N(CCNc1ccccc1)c1ccccc1", "percent growth": "106 ± 17"}, {"smiles": "COc1cc(CN2CCC3(C=Cc4ccccc43)CC2)cc2c1OCO2", "percent growth": "82 ± 16"}, {"smiles": "c1ccc(Oc2ccc(-c3cc(CN4CCOCC4)[nH]n3)cc2)cc1", "percent growth": "90.8 ± 3.9"}, {"smiles": "Cc1nc(-c2cccc(NCc3ccccc3)c2)[nH]c1C", "percent growth": "60.1 ± 36"}]}, {"tested_on": "Streptococcus suis P1/7", "experiment": "percent growth relative to DMSO control; higher = less growth inhibition", "settings": "10 µM; incubation time 18 h", "description": "as §1", "units": {"percent growth": "%"}, "values": [{"smiles": "COc1cc(NC(C)CCCN)c2ncccc2c1", "note": "(stereo unspecified)", "percent growth": "127 ± 60"}, {"smiles": "N#Cc1ccc(-c2cnc(N)c(-c3ccc(C(N)=O)cc3)n2)cc1", "percent growth": "73.1 ± 4.3"}, {"smiles": "CCc1nc2ccc(C(=O)NCc3ccc4c(c3)OCO4)cn2c1N(C)Cc1cccs1", "percent growth": "72.9 ± 11"}, {"smiles": "CC(C)(C)c1ccc(N[C@@H]2CCCC[C@H]2NC(=O)c2ccco2)cc1", "percent growth": "78.1 ± 19"}, {"smiles": "COc1cncc(-c2cncc(N3CCN(c4ccncc4)CC3)n2)c1", "percent growth": "64.3 ± 15"}, {"smiles": "CCCCCCCCCCCCCCCCOP(=O)([O-])OCC[N+](C)(C)C", "percent growth": "112 ± 40"}, {"smiles": "CCN(CC)CCCCCCNc1cc(OC)cc2c(C)ccnc12", "percent growth": "83.2 ± 15"}, {"smiles": "c1cc(C2=NCCN2)cc(-c2cc(-c3ccc(C4=NCCN4)cc3)no2)c1", "percent growth": "88.8 ± 25"}, {"smiles": "CC(C)(C)C1CCC(CC2=C(O)C(=O)c3ccccc3C2=O)CC1", "note": "(stereo unspecified)", "percent growth": "36.3 ± 11"}, {"smiles": "Cc1cc2nc(NC(=O)C(C)(C)C)nc(Cl)c2n1Cc1ccc(Cl)cc1", "percent growth": "109 ± 58"}, {"smiles": "O=C(Nc1nnc(S)s1)c1cc(Br)ccc1Cl", "percent growth": "79.5 ± 9.2"}, {"smiles": "COc1cc(Br)cc2cc(C(=O)Nc3cccc(C(F)(F)F)c3)c(=O)oc12", "percent growth": "115 ± 52"}, {"smiles": "COc1ccc(-c2cnc3ccc(NCc4ccc(S(N)(=O)=O)cc4)nn23)cn1", "percent growth": "89.2 ± 15"}, {"smiles": "Cn1c(=O)c2c(S(C)(=O)=O)snc2n(C)c1=O", "percent growth": "93 ± 120"}, {"smiles": "CS(=O)(=O)Cc1nc2ccccc2oc1=O", "percent growth": "88.2 ± 53"}, {"smiles": "c1ccc(-c2nc(NC3CCCCC3)cc(C3CC3)n2)nc1", "percent growth": "0.494 ± 1.2"}, {"smiles": "c1ccc(Oc2ccc(-c3cc(N4CCOCC4)[nH]n3)cc2)cc1", "percent growth": "61.7 ± 32"}, {"smiles": "CCC(=O)Nc1ccccc1C(=O)Nc1ccccn1", "percent growth": "103 ± 41"}, {"smiles": "COc1cccc(-n2nnnc2S(C)(=O)=O)c1", "percent growth": "67.1 ± 23"}, {"smiles": "O=C(CN1CCOCC1)Nc1ccc2ncnc(Nc3ccc(OCc4cccc(F)c4)c(Cl)c3)c2c1", "percent growth": "63 ± 18"}, {"smiles": "O=C(NCCN1CCCC1)c1cc(NCCCCN2CCC(F)(F)CC2)nc2ccc(Cl)cc12", "percent growth": "79.3 ± 14"}, {"smiles": "CCCS(=O)(=O)N1CCC(CO)(Cc2ccccc2C(F)(F)F)CC1", "percent growth": "82.4 ± 27"}, {"smiles": "CCNC(=O)C(C)Nc1nc(-c2cccnc2)nc2sc(C)c(C)c12", "note": "(stereo unspecified)", "percent growth": "64.5 ± 34"}, {"smiles": "Cc1ccc(C(=O)Nc2ccc(S(=O)(=O)O)c3cc(S(=O)(=O)O)cc(S(=O)(=O)O)c23)cc1NC(=O)c1cccc(NC(=O)Nc2cccc(C(=O)Nc3cc(C(=O)Nc4ccc(S(=O)(=O)O)c5cc(S(=O)(=O)O)cc(S(=O)(=O)O)c45)ccc3C)c2)c1", "percent growth": "85.9 ± 15"}, {"smiles": "FC(F)(F)c1cccc(-c2nc3c(NCc4ccncc4)nccc3[nH]2)c1", "percent growth": "72.5 ± 22"}, {"smiles": "Oc1c(I)cc(I)c2cccnc12", "percent growth": "-0.0569 ± 0.099"}, {"smiles": "OCCc1ccc(Nc2nccc(-c3nnc4ccccn34)n2)cc1", "percent growth": "88.5 ± 13"}, {"smiles": "COc1ccc(C2(C(=O)Nc3ccc(Br)cc3)CCCC2)cc1", "percent growth": "92.5 ± 15"}, {"smiles": "O=C(CCC1CCCCC1)Nc1cccc(-c2nnc(-c3ccco3)o2)c1", "percent growth": "111 ± 46"}, {"smiles": "CC(C)(C)CN1C(=O)C(c2ccccc2)(c2ccccc2)N=C1N", "percent growth": "49.6 ± 44"}, {"smiles": "N=C(N)Nc1ccc(-c2ccc(-c3ccc(N=C(N)N)c(Cl)c3)o2)cc1Cl", "percent growth": "53.1 ± 27"}, {"smiles": "CN(C)c1cc(NC(=O)Nc2ccccc2)c2ccccc2n1", "percent growth": "87 ± 34"}, {"smiles": "O=C(Nc1ccccc1)c1ccc(-c2cc3ccncc3cc2OC2CCNCC2)s1", "percent growth": "72.3 ± 8.4"}, {"smiles": "CC(C)NCC(=O)Nc1cccc(C(=O)Nc2cccc(C(F)(F)F)c2)c1", "percent growth": "125 ± 65"}, {"smiles": "O=C(c1ccc(F)cc1)N(CCNc1ccccc1)c1ccccc1", "percent growth": "122 ± 66"}, {"smiles": "COc1cc(CN2CCC3(C=Cc4ccccc43)CC2)cc2c1OCO2", "percent growth": "83.9 ± 5.5"}, {"smiles": "c1ccc(Oc2ccc(-c3cc(CN4CCOCC4)[nH]n3)cc2)cc1", "percent growth": "95.7 ± 15"}, {"smiles": "Cc1nc(-c2cccc(NCc3ccccc3)c2)[nH]c1C", "percent growth": "12 ± 5.5"}]}]}
